Assay outcomes as filed in PubChem BioAssay.
Sampled rows, rich in hits. Any-hit rate of the full collection: about 4.4%.
PfHsp90 set2: growth inhibition of PfHsp90-expressing yeast, primary screen, antimalarial PfHsp90 inhibitor project, S. cerevisiae, BacTiter-Glo luminescence, single point, set 2. BacTiter-Glo ATP, 48 h; yeast lacking PDR1 and PDR3 efflux regulators. inhibition, % at 9.4 µM. 310,000 compounds, 0.32% hits. AID 504621, 2011;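 active = every replicate shows inhibition above about 80%, whatever the replicate mean, limit read from the data; inconclusive = mean inhibition reaches the set limit but some replicate falls short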;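 note: 0% = DMSO neutral controls and 100% = 20 µM radicicol positive controls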
SKKanGAS inh: S. pyogenes SKKanGAS growth inhibitors in kanamycin, primary screen, streptokinase expression inhibitor project, SKKanGAS strain, BacTiter-Glo luminescence; 6 h; inhibition, % at 7.5 µM; 300,000 compounds, 1.3% hits; AID 1662, 2009;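 active = mean replicate score, as percent of positive control median, at least 50; inconclusive = mean below 50 but one replicate at or above 50; inactive = mean and every replicate below 50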;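 note: strain carries kanamycin resistance gene driven by streptokinase promoter and grows in 40 µg/ml kanamycin; loss of luminescence reflects streptokinase promoter inhibition or plain growth inhibition; 0% = median of DMSO wells and 100% = positive control at its reference dose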
TIM10 inh: growth inhibitors of isogenic TIM10 control yeast, primary screen, counter-screen for tim10-1 yeast inhibitor project, luminescence, uHTS; 330,000 compounds, 1.4% hits; AID 463195, 2010; S. cerevisiae TIM10 strain growth, BacTiter-Glo luminescence, 24 h; inhibition, % at 10 µM;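 active = inhibition of 40% or more at the single tested concentration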;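 note: wild-type TIM10 isogenic control strain grown at permissive 25 °C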
tim10-1 inh: growth inhibitors of tim10-1 mutant yeast, primary screen, luminescence, uHTS; AID 463190, 2010; S. cerevisiae tim10-1 ts strain growth, BacTiter-Glo, 24 h; 330,000 compounds, 2.2% hits; inhibition, % at 20 µM;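 active = inhibition of at least 40%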;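 note: mutant grown at 25 °C; 0% = DMSO wells with yeast and 100% = wells holding no yeast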
tim23-1 inh: growth inhibitors of tim23-1 mutant yeast, primary screen, luminescence, uHTS | S. cerevisiae tim23-1 growth, BacTiter-Glo luminescence, 24 h | 330,000 compounds, 1.3% hits | inhibition, % at 20 µM;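 active = growth inhibition of the mutant yeast at or above 50%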;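 note: temperature-sensitive mutant grown at 25 °C; plate controls were DMSO-treated mutant yeast for no effect and medium wells lacking yeast for full effect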
tim10-1 conf: growth inhibitors of tim10-1 mutant yeast, confirmation, single concentration, luminescence, S. cerevisiae. 7,400 compounds, 56% hits. S. cerevisiae tim10-1 ts strain growth, BacTiter-Glo, 24 h. inhibition, % at 20 µM. shares compounds with tim10-1 inh;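 active = inhibition of yeast growth at or above a set limit in either of two repeat tests at 20 µM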;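 note: tim10-1 mutant grown at permissive 25 °C to find synthetic lethal compounds; 0% = DMSO yeast wells and 100% = medium wells without yeast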
TIM10 conf: growth inhibitors of wild-type TIM10 yeast, confirmation, counter-screen for tim10-1 synthetic lethality project, single concentration, luminescence, S. cerevisiae; shares compounds with TIM10 inh; S. cerevisiae tim10 strain growth, BacTiter-Glo luminescence, 24 h; inhibition, % at 10 µM; 4,600 compounds, 63% hits; AID 463215, 2010;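 active = inhibition of yeast growth at or above a set limit in either of two replicates at 10 µM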;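 note: this counterscreen used the strain with wild-type TIM10; 0% = yeast with DMSO and 100% = medium wells lacking yeast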
Numbers without * were called inactive; ? = inconclusive; . = not tested or not shown.

SMILES | PfHsp90 set2 | SKKanGAS inh | TIM10 inh | tim10-1 inh | tim23-1 inh | tim10-1 conf | TIM10 conf
O=C(CCl)N(c1ccc(Cl)cc1)c1c[nH]c2ccccc12 | 15 | 17 | 41* | 44* | 40 | 36* | 28*
C/C(=N\N1CCN(c2ccc(Cl)cc2)CC1)c1ccco1 | 5 | -2 | 6 | 8 | 22 | . | .
Cc1ccc(-c2csc3ncnc(Sc4nnc(CN5CCCCCC5=O)o4)c23)cc1 | 19 | 14 | 56* | 40* | 35 | 36* | 39*
COc1ccc(C(=O)Nc2nc(-c3ccccn3)cs2)cc1S(=O)(=O)N1CCOCC1 | . | . | 11 | 18 | 9 | . | .
CC(/C=N/n1c(-c2ccccc2)n[nH]c1=S)=C\c1ccco1 | -21 | 16 | 44* | 42* | 48 | 13 | 41*
CCN(Cc1ccccc1)CC(O)COC(c1ccc(OC)cc1)c1ccc(OC)cc1 (stereo not drawn) | -5 | 1 | 32 | 36 | 22 | . | .
CC1=C(CC(=O)c2ccc(Cl)cc2)C(=O)c2ccccc2C1=O | -17 | 45 | 12 | 23 | 20 | . | .
COc1ccccc1NC(=O)Cc1csc(NC(=S)Nc2ccccc2)n1 | . | 48 | 24 | 24 | 11 | . | .
CCCCOC(=O)/C(=C\c1ccc([N+](=O)[O-])o1)NC(=O)c1ccccc1 | -6 | 17 | 45* | 40* | 25 | 40* | 18
C#CCOc1ccccc1CNC1CCN(Cc2ccccc2)CC1 | 8 | 6 | -25 | 9 | -21 | . | .
CSc1ccc(S(=O)(=O)NCc2ccc(Cl)cc2Cl)cc1 | 1 | -5 | 46* | 47* | 40 | 39* | 39*
Cc1ccc(-n2cnc3cc(NCc4cccs4)ccc32)cc1 | -6 | 43 | 63* | 56* | 28 | 57* | 64*
O=c1oc2ccccc2c(O)c1/C=C1\C=Nc2ccccc21 | -52 | 0 | 69* | 65* | -4 | 72* | -7
O=C1NC(=S)N/C1=C\c1ccccc1OCc1ccc(C(=O)O)cc1 | -1 | 7 | -15 | 1 | 10 | . | .
COc1ccc(C(=O)/C(=C\c2ccco2)N2C=CC=CC2=C(C#N)C#N)cc1 | 13 | 0 | 59* | 53* | 31 | 41* | 53*
COc1ccccc1C(=O)NC(=O)COC(=O)c1cnc(C)cn1 | -3 | -3 | 13 | 20 | 7 | . | .
Cc1[nH]c(=O)c(C(=O)/C=C/c2ccccc2F)c2c1CCCC2 | 12 | -7 | 44* | 47* | 41 | 52* | 38*
CC(C)(C)OC(=O)[C@H](Cc1ccccc1)NC(=O)c1[nH]cnc1C(=O)N[C@@H](Cc1ccccc1)C(=O)OCc1ccccc1 | . | 15 | 18 | -3 | 18 | . | .
CCOc1ccc(Cl)cc1S(=O)(=O)n1nnc2ccccc21 | -6 | -2 | 51* | 46* | 47 | 42* | -9
COC(=O)C1C=CC(OC2OC(COC(C)=O)C(OC(C)=O)C(OC(C)=O)C2OC(C)=O)n2c(=O)n(-c3ccccc3)c(=O)n21 (stereo not drawn) | 11 | . | . | . | . | . | .
Cc1nc(-c2cccc(NC(=O)c3ccc(-n4cccn4)cc3)c2)cs1 | -5 | . | -6 | 8 | 18 | . | .
COc1ccccc1C(=O)Nc1ccc(S(=O)(=O)N2CCCCC2c2cccnc2)cc1 (stereo not drawn) | -40 | -1 | 63* | 64* | 38 | 70* | 78*
O=c1c2c3c(sc2ncn1/N=C/c1cccnc1)CCCC3 | -12 | -3 | 20 | 39 | 44 | . | .
Cc1ccc(S(=O)(=O)Nc2ccccc2C(=O)N2CCCCC2)cc1 | -8 | -4 | 4 | 18 | 26 | . | .
N/C(=N\OC(=O)c1ccc2c(c1)OCO2)c1cccc([N+](=O)[O-])c1 | -19 | 2 | 44* | 48* | 23 | 33* | 26
SMILES | PfHsp90 set2 | SKKanGAS inh | TIM10 inh | tim10-1 inh | tim23-1 inh | tim10-1 conf | TIM10 conf
COc1ccc2nc(NC(=O)CN(c3ccc(C)cc3)S(=O)(=O)c3c(C)nn(C)c3C)sc2c1 | . | 26 | 41* | 45* | 40 | 31* | 44*
Cc1ccc(C(=O)O/N=C(\N)Cc2cccc3ccccc23)cc1 | -28 | 2 | 42* | 49* | 33 | 52* | 73*
CCOC(=O)c1c(C)[nH]c(C)c1C(=O)COC(=O)CCc1ccccc1 | -5 | . | -2 | 9 | 8 | . | .
Cc1nn(C)c(C(=O)Nc2ccc(S(=O)(=O)NC34CC5CC(CC(C5)C3)C4)cc2)c1Br | ? | 53* | 58* | 54* | 41 | 45* | 21
CCC(=O)OCCNc1cc(Sc2nc3ccccc3s2)c2nonc2c1[N+](=O)[O-] | 11 | ? | 77* | 93* | 28 | 91* | 94*
O=C(O)c1ccccc1C(=O)Nc1ccc(Br)c(C(F)(F)F)c1 | 10 | 2 | 4 | 6 | -9 | . | .
CCN1/C(=C/C=C/c2oc3ccc(-c4ccccc4)cc3[n+]2CC)Oc2ccc(-c3ccccc3)cc21 | 55 | 93* | 63* | 61* | -54 | -6 | 42*
Cc1cccc(/N=C/c2c(O)cc(C)oc2=O)n1 | 17 | 5 | 7 | -4 | 13 | . | .
COc1ccc(O)c(-c2cc(-c3ccccc3[N+](=O)[O-])[nH]n2)c1 | -12 | -3 | 35 | 21 | 36 | . | .
CCC(=O)N1CCc2cc(S(=O)(=O)N3CCN(c4ccccn4)CC3)ccc21 | -3 | 3 | 44* | 43* | 23 | 37* | 2
COc1ccc(-c2cc(=O)oc3cc(OC(C)C(=O)NCc4ccccn4)ccc23)cc1 (stereo not drawn) | 10 | 1 | -4 | 13 | 9 | . | .
CC(C)OC(=O)CN1C(=O)S/C(=C/c2ccc(N3CCCCC3)o2)C1=O | ? | 4 | 46* | 46* | 44 | 72* | 83*
COc1ccc(S(=O)(=O)/N=C2\C=C(Nc3ccc(O)cc3)C(=O)c3ccccc32)cc1 | -4 | 103* | 52* | 67* | 41 | 62* | 81*
CC(C)(C)c1ccc(-c2cc(-c3ccccc3O)[nH]n2)cc1 | 21 | 104* | 41* | 49* | 43 | 42* | 22
Cc1ccc(Sc2nc(-c3ccccc3)nnc2C(F)(F)F)cc1 | 9 | 20 | 41* | 40* | 28 | 38* | 3
